The values below come from PubChem BioAssay (NCI).

Test systems include SR leukemia; RPMI-8226 leukemia; OVCAR-8 ovarian; OVCAR-5 ovarian; OVCAR-4 ovarian; SK-OV-3 ovarian; IGROV1 ovarian; OVCAR-3 ovarian; HS 578T breast; NCI/ADR-RES ovarian; T-47D breast; BT-549 breast; MDA-MB-435 melanoma; SW-620 colon; MCF7 breast; HCT-116 colon; HCC-2998 colon; KM12 colon.
What all share (test): NCI-60 one-dose screen, 48 h (100 = growth as untreated, 0 = no growth, -100 = all killed)
Common to all, as to details: 10 µM unless noted

The panel holds about 83,000 compounds, 20% with a hit somewhere; the sample as a whole holds those more often.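 Note: values are percent growth. 100 is the growth of untreated cells, values between 100 and 0 indicate rising inhibition; between -100 and 0 indicates cell death.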 Unmarked numbers belong to inactive results. Activity calls are given as the source filed them. Rule for the calls: active = growth percent below 10; inactive = the rest.

With `C=C(C)[C@@H]1CC[C@]2(C(=O)N3CCNCC3)CC[C@]3(C)[C@H](CC[C@@H]4[C@@](C)(CCC(=O)N5CCNCC5)[C@H](C(=C)C)CC[C@]43C)[C@@H]12`, the growth was -15.2% (active) in the assay with SR leukemia; 12.1% in the assay on RPMI-8226 leukemia; 47.8% with OVCAR-8 ovarian; 104% in the assay on OVCAR-5 ovarian; 81.9% with OVCAR-4 ovarian; 101% with SK-OV-3 ovarian. Moreover, the growth with IGROV1 ovarian was 101%; in the assay with OVCAR-3 ovarian it was 70.7%; with HS 578T breast it was 92.4%; in the assay on NCI/ADR-RES ovarian it was 95.6%; in the assay on T-47D breast, 103%; in the assay on BT-549 breast, 88.5%. For the same compound, the growth in the assay on MDA-MB-435 melanoma was 74%; in the assay with SW-620 colon, -14.4% (active); with MCF7 breast, 26.4%; in the assay with HCT-116 colon, -56.1% (active); with HCC-2998 colon, 81%; in the assay with KM12 colon, 51.2%.

In the case of `Nc1ccc(Br)cc1C(F)(F)F`, the growth in the assay on SR leukemia was 112%; with RPMI-8226 leukemia, 115%; with OVCAR-8 ovarian, 100%; in the assay with OVCAR-5 ovarian it was 94.9%; in the assay with OVCAR-4 ovarian it was 124%; with SK-OV-3 ovarian, 103%. Further, the growth in the assay with IGROV1 ovarian was 114%; in the assay on OVCAR-3 ovarian, 120%; in the assay with HS 578T breast it was 113%; with NCI/ADR-RES ovarian, 106%; with T-47D breast it was 96.7%; in the assay on BT-549 breast, 107%. In addition, the growth is 117% in the assay on MDA-MB-435 melanoma; 111% in the assay on SW-620 colon; 106% with MCF7 breast; 103% with HCT-116 colon; 114% with HCC-2998 colon; 112% with KM12 colon.

Regarding `COc1cccc(CNc2c3ccccc3nc3ccccc23)c1OC`, the growth is 17.5% with SR leukemia; 17% with RPMI-8226 leukemia; 39.2% in the assay with OVCAR-8 ovarian; 43% in the assay with OVCAR-5 ovarian; 36.6% in the assay on OVCAR-4 ovarian; 66% in the assay on SK-OV-3 ovarian. The growth in the assay with IGROV1 ovarian was 23.2%; in the assay with OVCAR-3 ovarian it was 65.1%; in the assay on HS 578T breast, 64.3%; in the assay on NCI/ADR-RES ovarian, 33.2%; with T-47D breast, 47.5%; in the assay with BT-549 breast it was 59.7%. Also, the growth in the assay on MDA-MB-435 melanoma is 46.3%; with SW-620 colon, 25.4%; in the assay with MCF7 breast, 10.1%; in the assay with HCT-116 colon, 11.8%; in the assay on HCC-2998 colon, 38.3%; in the assay on KM12 colon it was 52.4%.

For the compound `O=c1oc2c(cc1-c1ccccc1)c(=O)[nH]c1ccccc12`, the growth with SR leukemia was 108%; in the assay on RPMI-8226 leukemia, 101%; with OVCAR-8 ovarian it was 95.7%; in the assay with OVCAR-5 ovarian, 103%; in the assay with OVCAR-4 ovarian it was 99.6%; in the assay with SK-OV-3 ovarian it was 105%. Further, the growth in the assay with IGROV1 ovarian is 103%; with OVCAR-3 ovarian it was 112%; in the assay on HS 578T breast it was 98.1%; with NCI/ADR-RES ovarian, 102%; in the assay with T-47D breast, 95.4%; in the assay with BT-549 breast, 97.5%. The growth is 97.7% in the assay with MDA-MB-435 melanoma; 105% in the assay with SW-620 colon; 87.3% in the assay on MCF7 breast; 97.1% in the assay with HCT-116 colon; 105% with HCC-2998 colon; 101% in the assay on KM12 colon.

As for `COc1cc2ncnc(Nc3ccc(F)c(Cl)c3)c2cc1OCC(=O)N1CCOCC1`, the growth with SR leukemia was 89.3%; with RPMI-8226 leukemia, 91%; with OVCAR-8 ovarian, 87.2%; in the assay with OVCAR-5 ovarian it was 74.1%; in the assay with OVCAR-4 ovarian it was 82.7%; with SK-OV-3 ovarian, 17.4%. The growth is 45.6% in the assay on IGROV1 ovarian; 79.7% in the assay with OVCAR-3 ovarian; 96.7% with HS 578T breast; 81.9% in the assay with NCI/ADR-RES ovarian; 53.5% in the assay with T-47D breast; 98.5% in the assay on BT-549 breast. The growth with MDA-MB-435 melanoma is 102%; with SW-620 colon it was 102%; in the assay with MCF7 breast, 83.9%; in the assay with HCT-116 colon, 84%; in the assay with HCC-2998 colon it was 94.3%; in the assay with KM12 colon, 94.4%.

As for `Clc1ccc2nn3c4ccccc4c(OCCN4CCOCC4)nc3c2c1`, the growth was 88.1% in the assay on SR leukemia; 91.8% in the assay with RPMI-8226 leukemia; 85% in the assay on OVCAR-8 ovarian; 93.2% in the assay with OVCAR-5 ovarian; 90% in the assay with OVCAR-4 ovarian; 94.1% with SK-OV-3 ovarian. Besides, the growth in the assay on IGROV1 ovarian was 71%; in the assay on OVCAR-3 ovarian, 97.5%; in the assay with HS 578T breast it was 97.5%; in the assay on NCI/ADR-RES ovarian it was 80.4%; with T-47D breast it was 87.7%; with BT-549 breast, 97.8%. In addition, the growth in the assay with MDA-MB-435 melanoma was 103%; in the assay on SW-620 colon it was 88.1%; in the assay with MCF7 breast, 83.4%; with HCT-116 colon, 88.7%; in the assay on HCC-2998 colon it was 107%; in the assay with KM12 colon, 100%.

In the case of `C=C1C(=O)O[C@H]2[C@H]1CC/C(COC(=O)NCc1ccc(Cn3c(=O)sn(-c4ccccc4)c3=O)cc1)=C\CC[C@@]1(C)O[C@@H]21`, the growth with SR leukemia is -4.67% (active); in the assay on RPMI-8226 leukemia, 1.88% (active); with OVCAR-8 ovarian, 42%; with OVCAR-5 ovarian, 68.3%; in the assay on OVCAR-4 ovarian it was 34.8%; in the assay with SK-OV-3 ovarian, 134%. Also, the growth with IGROV1 ovarian is -40.1% (active); in the assay on OVCAR-3 ovarian it was -15.6% (active); in the assay on HS 578T breast, 87.5%; in the assay on NCI/ADR-RES ovarian, 106%; with T-47D breast it was 57.7%; with BT-549 breast it was 51.3%. The growth with MDA-MB-435 melanoma is 33.4%; in the assay with SW-620 colon, -13% (active); with MCF7 breast, 15.4%; in the assay with HCT-116 colon it was 5.85% (active); with HCC-2998 colon, 75.2%; in the assay on KM12 colon, 96.8%.

In the case of `ClCCn1cnc2c(SCc3ccccc3)ncnc21`, the growth in the assay on SR leukemia was 43.6%; in the assay on RPMI-8226 leukemia it was 50.9%; with OVCAR-8 ovarian, 41.8%; in the assay on OVCAR-5 ovarian, 101%; in the assay on OVCAR-4 ovarian, 81.8%; with SK-OV-3 ovarian, 62.5%. The growth in the assay with IGROV1 ovarian is 133%; in the assay with OVCAR-3 ovarian, 73.4%; in the assay on HS 578T breast it was 62.8%; in the assay with NCI/ADR-RES ovarian it was 57.1%; in the assay on T-47D breast, 73.8%; in the assay with BT-549 breast, 70.4%. Besides, the growth in the assay on MDA-MB-435 melanoma was 51.8%; in the assay with SW-620 colon, 39.4%; in the assay with MCF7 breast, 42.5%; in the assay on HCT-116 colon, 31.5%; with HCC-2998 colon, 57.4%; in the assay with KM12 colon, 53.2%.
